Data from PubChem BioAssay AID376 (PDSP, 2006).
The campaign covered roughly 2,000 compounds. About 250 (12%) were called active. The sample holds actives, similar compounds and a random draw of the others, so the mix is not that of the screen. A number with no mark means an inactive call. No stated cut-off is given here; in the data, active means hERG blockade below about -20% or above about 20%; inactive means in between.

target: Voltage-gated inwardly rectifying potassium channel KCNH2 (Homo sapiens) (UniProt Q12809); assay: modulators of KCNH2 ion channel function, cellular (AID 376); conditions: hERG-expressing cells, channel activity single-concentration screen; concentration not given here;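 further: 0% = buffer alone and 100% = reference blocker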
Sequence (Q12809 whole entry, looked up): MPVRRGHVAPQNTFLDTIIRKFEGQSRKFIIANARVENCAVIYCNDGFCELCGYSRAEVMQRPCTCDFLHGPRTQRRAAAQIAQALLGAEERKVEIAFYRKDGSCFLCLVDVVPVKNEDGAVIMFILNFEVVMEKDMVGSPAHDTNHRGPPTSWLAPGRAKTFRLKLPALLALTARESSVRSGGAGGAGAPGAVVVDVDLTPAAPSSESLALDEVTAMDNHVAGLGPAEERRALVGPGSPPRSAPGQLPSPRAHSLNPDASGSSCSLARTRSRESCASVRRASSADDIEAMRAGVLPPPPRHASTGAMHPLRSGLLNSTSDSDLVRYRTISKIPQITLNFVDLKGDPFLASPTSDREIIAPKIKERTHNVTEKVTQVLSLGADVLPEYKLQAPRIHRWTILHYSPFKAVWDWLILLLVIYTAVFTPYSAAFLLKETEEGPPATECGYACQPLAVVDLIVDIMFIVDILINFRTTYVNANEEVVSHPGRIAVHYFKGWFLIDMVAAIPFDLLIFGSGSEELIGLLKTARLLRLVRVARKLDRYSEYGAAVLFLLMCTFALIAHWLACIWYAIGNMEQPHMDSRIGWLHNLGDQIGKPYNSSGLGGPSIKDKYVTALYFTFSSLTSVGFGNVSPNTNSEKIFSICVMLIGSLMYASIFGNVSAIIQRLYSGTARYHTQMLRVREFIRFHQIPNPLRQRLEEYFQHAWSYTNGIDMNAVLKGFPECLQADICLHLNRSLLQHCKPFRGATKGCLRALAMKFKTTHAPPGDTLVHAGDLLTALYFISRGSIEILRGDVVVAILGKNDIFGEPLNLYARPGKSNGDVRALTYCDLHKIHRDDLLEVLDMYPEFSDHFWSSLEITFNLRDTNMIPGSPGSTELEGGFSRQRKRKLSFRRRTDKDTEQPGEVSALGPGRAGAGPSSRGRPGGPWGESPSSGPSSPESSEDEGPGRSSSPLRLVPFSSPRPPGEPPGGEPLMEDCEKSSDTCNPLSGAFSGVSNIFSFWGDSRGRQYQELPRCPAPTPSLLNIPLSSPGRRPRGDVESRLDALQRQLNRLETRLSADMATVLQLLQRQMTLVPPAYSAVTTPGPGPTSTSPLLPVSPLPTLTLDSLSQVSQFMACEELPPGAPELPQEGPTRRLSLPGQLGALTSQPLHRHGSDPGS

Structure (SMILES)	hERG blockade
C[N+](C)(C)C(Cc1c[nH]c(=S)[nH]1)C(=O)O (centres undefined)	-14%
CC(CO)(CO)Nc1ncnc2ccccc12	2.95%
COc1ccc(CC(O)CN2CCOCC2)cc1 (centres undefined)	-3.36%
S=C(S)NCCN1CCNCC1	6.35%
O=[N+]([O-])c1ccc2c(N=Nc3ccc4ccccc4c3O)c(O)cc(S(=O)(=O)O)c2c1	23.1% (active)
CC(=N[O-])C(C)=N[O-].CC(=N[O-])C(C)=N[O-].[CH2-]CCN1CCOCC1.[Co].c1ccncc1	17.9%
CN(C)CCC=C1c2ccccc2C=Cc2ccccc21	15.1%
Fc1cccc(CSc2ncnc3c2ncn3C2CCCS2)c1 (centres undefined)	12.5%
Nc1[nH]c(=O)nc2c1ncn2C1OC(CO)C(O)C1O (centres undefined)	-9.03%
O=C(O)C(Cc1ccccc1)N1C(=O)c2ccccc2C1=O (centres undefined)	13.1%
O=C(O)c1ccc(OCc2ccccc2)c(Cl)c1	4.92%
COc1cc2c3cc1Oc1c(OC)c(OC)cc4c1C(Cc1ccc(O)c(c1)Oc1ccc(cc1)CC3N(C)CC2)CN(C)C4 (centres undefined)	37.9% (active)
Cc1c2ccccc2c(CSC(=N)N)c2ccccc12	103% (active)
FC(F)(F)c1nc(SCc2ccc(Cl)cc2)n[nH]1	4.58%
NC(=O)NN=C1CCC(O)CC1CC(=O)O (centres undefined)	0.91%
O=C(O)c1cc(N=Cc2ccccc2O)cc(C(=O)O)c1	-2.64%
FC(F)(F)c1cccc(-c2nc3nc(Cl)c(Cl)nc3[nH]2)c1	-24% (active)
CN(C)CCCN1c2ccccc2Sc2ccc3ccccc3c21	112% (active)
NS(=O)(=O)c1ccc(NCc2cnc3ccccc3n2)cc1	-7.4%
NC(Cc1cccnn1)C(=O)O (centres undefined)	5.87%
COc1ccc(Cc2ccccc2C(=O)O)c2ccccc12	-3.19%
COc1cc(CN2CCCCC2)cc2cc(C(=O)O)c(=O)oc12	4.84%
CC(CCC(=O)O)C1CCC2C3CCC4CC(O)CCC4(C)C3CCC12C (centres undefined)	5.62%
O=C(c1nc2ccc([N+](=O)[O-])cc2[nH]c1=O)C(O)c1ccc2c(c1)OCO2 (centres undefined)	-14.1%
NCC1OC(n2cnc3c(=O)[nH]c(N)nc32)C(O)C1O (centres undefined)	5.66%
Cn1c(=O)c2c(nc(NN=Cc3ccccc3C(=O)O)n2C)n(C)c1=O	-7%

Structure (SMILES)	hERG blockade
CC(C)(C)c1ccc(NS(=O)(=O)c2ccc(N)cc2)cc1	-2.98%
CCC(N)(C(=O)O)C(C)C (centres undefined)	-13.5%
Cc1cc(Cl)ccc1OCC(=O)Oc1c(Cl)c(Cl)c(Cl)c(Cl)c1Cl	-9.38%
Cc1cc(N)c2cc(NC(=O)Nc3ccc4nc(C)cc(N)c4c3)ccc2n1	1.21%
CCN(CC)CCN1C(=O)c2cccc3cc(N)cc(c23)C1=O	-2.82%
N#CC(N=Nc1ccccc1C(=O)O)C(N)=O (centres undefined)	-0.342%
CCCCSCc1nc2nc(Cl)c(Cl)nc2[nH]1	-33.6% (active)
COc1ccc2nc3cc(Cl)ccc3c(Nc3ccc(O)c(CN4CCN(C)CC4)c3)c2c1	61.7% (active)
CC(CNC(N)=O)NC(N)=O (centres undefined)	2.5%
Cc1cc2c(SCc3ccccc3Cl)nc(N)nc2nc1C	-7.31%
N=c1sc2ccccc2n1CCS (tested in a mixture with another compound)	5.15%
c1ccc2c(CN3CCN(Cc4c[nH]c5ccccc45)CC3)c[nH]c2c1	-0.497%
Oc1c(C(Nc2ccccn2)c2ccccc2)ccc2cccnc12 (centres undefined)	12.1%
CN(C)CC1CCC2=C(C1=O)C(c1ccc(Cl)c(Cl)c1)C1=C(CCC(CN(C)C)C1=O)O2 (centres undefined)	24.7% (active)
CC(C(=O)c1ccccc1)C(c1ccccc1)N1CCOCC1 (centres undefined)	-13.1%
CC(CC(=O)O)C(C(=O)O)C(=O)O (centres undefined)	2.78%
Nc1nc(Cl)cc(NCCO)n1	-8.52%
CN(C)CCn1c(CO)nc2c1c(=O)n(C)c(=O)n2C	-1.57%
CCC(C)(C)c1ccc(Oc2cccc(C(=O)O)c2)cc1	-10.7%
C[N+](C)(C)CCN(Cc1cccs1)c1ccccn1	39.5% (active)
O=C1c2ccccc2C(=O)c2c(NC3CCCCC3)ccc(Nc3ccc(S(=O)(=O)O)cc3)c21	16.1%
CCC(Nc1ncnc2nc[nH]c12)C(=O)O (centres undefined)	-0.207%
OCCCNCc1ccncc1	-7.86%
S=c1nc(-c2nc(=S)[nH]c3c2CCCCCCCCCC3)c2c([nH]1)CCCCCCCCCC2	0.0358%
O=C(SCc1cccc2ccccc12)c1ccc(Cl)cc1	-11.8%
O=C1c2ccccc2C(=O)c2c(Nc3cc4c5c(ccc6c7ccc8c9c(cc(Nc%10cccc%11c%10C(=O)c%10ccccc%10C%11=O)c(c3c56)c97)-c3ccccc3C8=O)C(=O)c3ccccc3-4)cccc21	34.1% (active)

Structure (SMILES)	hERG blockade
CN(C)CCCCN1CCc2c(n(C)c3ccccc23)C1=O	-2.05%
CN1CCCCC1CCN1CCCCC1 (centres undefined)	1.07%
Cc1cc2ccccc2c[n+]1CC(O)C[n+]1cc2ccccc2cc1C	26.1% (active)
NC(=O)NC(=O)C1CCCCC1C(=O)O (centres undefined)	-24.9% (active)
NC1(C(=O)O)CCCC1C(=O)O (centres undefined)	-13.4%
COc1ccc2c(Cl)cc(NC(=S)Nc3ccccc3)nc2c1	-8.81%
CN(C)CCNc1nc2c(c(=O)n(C)c(=O)n2C)n1C	34% (active)
Nc1cc(S(N)(=O)=O)ccc1SSc1ccc(S(N)(=O)=O)cc1N	-0.877%
O=C1CSC(=S)N1N=Cc1ccc(Cl)c([N+](=O)[O-])c1	8.8%
NCC(O)CSCc1ccc(Cl)cc1 (centres undefined)	-14.3%
ON(CCc1ccccn1)Cc1ccccc1	-7.89%
C=CCNS(=O)(=O)c1ncnc2nc[nH]c12	-2.53%
c1ccc(C(CCN2CCCC2)c2ccccn2)cc1 (centres undefined)	3.48%
O=C1CNCCCN2CCN(CCCNCC(=O)Nc3ccc(cc3)S(=O)(=O)c3ccc(cc3)NC(=O)CNCCCN3CCN(CCCNCC(=O)Nc4ccc(cc4)S(=O)(=O)c4ccc(cc4)N1)CC3)CC2	5.8%
Cc1ccc(N=Nc2ccc(N)cc2C)c(S(N)(=O)=O)c1	23.9% (active)
Oc1c(Br)cc(Br)cc1CN(Cc1cc(Br)cc(Br)c1O)C1CCCCC1	-7.44%
O=C(O)c1ccc(C(=O)O)c(C(=O)Nc2ccc3c(c2)Cc2ccccc2-3)c1	-3.35%
O=C(O)C=CC=Cc1ccc2c(c1)OCO2	-8.5%
Clc1ccc(-c2nnc(-c3cccc4ccccc34)o2)cc1Cl	-2.83%
Cc1cc2cc3c(=O)[nH]c(=O)[nH]c3nc2cc1C	-26% (active)
OC(c1cc(C23CC4CCC2CC(C4)C3)nc2c(Cl)cc(Cl)cc12)C1CCCCN1 (centres undefined)	-0.23%
O=C(O)Cn1ccnc1[N+](=O)[O-]	-10.9%
Clc1ccc(CSc2ncnc3c2ncn3C2CCCCO2)cc1 (centres undefined)	24.5% (active)
c1ccc2c(c1)C(=Nc1ccc(N=C3c4ccccc4-c4ccccc43)cc1)c1ccccc1-2	6.51%
O=C(O)C1CCN(Cc2oc(CO)cc(=O)c2O)C1 (centres undefined)	3.01%
CC(C)NCCC(O)c1cc2ccccc2o1 (centres undefined)	7.89%

Structure (SMILES)	hERG blockade
Cc1cc(Cl)nc(NC(=O)CSc2ccc(Cl)cc2)n1	-7.4%
Cc1c(Cl)c(S(N)(=O)=O)cc(S(N)(=O)=O)c1NC(=O)c1ccc(Cl)cc1	12.5%
O=C(O)CCC(=O)c1ccc2sc3ccccc3c2c1	-5.18%
CC1CC(C)(C)CC(OCCN2CCCCC2)(c2ccccc2)C1 (centres undefined)	21.3% (active)
NC(CC(=O)Nc1cc(C(F)(F)F)ccc1Cl)=NO	15.2%
CCOC(=O)Cn1c(C(F)(F)F)nc2nc(Cl)c(Cl)nc21	13.4%
c1ccc(CN2CCC3(CC2)SSC2(CCN(Cc4ccccc4)CC2)SS3)cc1	1.07%
CN1CCN(CCCBr)CC1	25.3% (active)
CC(=O)Nc1nc(NC(C)=O)c2[nH]c(CO)nc2n1	0.0402%
CC(C)CN(CC#N)CC(C)C	1.01%
CC1CCC2C(C)C3C(CC4C5CC=C6CC(O)CCC6(C)C5CC(O)C43C)N2C1 (centres undefined)	-3.2%
CN1CCCC(C(=O)OCC(=O)C2(O)CCC3C4CCC5=CC(=O)CCC5(C)C4C(O)CC32C)C1 (centres undefined)	25.6% (active)
O=C(O)C1C2CCC(O2)C1C(=O)Nc1cccc2cccnc12 (centres undefined)	-5.21%
O=C1CSC2(CCN(CCCN3c4ccccc4Sc4ccc(Cl)cc43)CC2)N1	10.1%
CSc1ccc2c(c1)N(CCCN(C)C)c1ccccc1S2	90.6% (active)
Cc1ccc(C(N)=Nc2ccccc2)cc1	8.7%
CN(C)c1ncnc2c1ncn2CCn1cnc2c(N(C)C)ncnc21	-12.5%
C[N+]1(C(CO)Cc2c[nH]c3ccccc23)Cc2ccccc2C1 (centres undefined)	1.67%
CCOP1(=O)OCC2OC(n3cnc4c(N)ncnc43)C(O)C2O1 (centres undefined)	5.38%
O=C(CON1C(=O)c2ccccc2C1=O)c1ccccc1	13.2%
O=C(O)CC(CC(=O)O)C(=O)O	15.6%
OCC1OC(N2CCN(C3OC(CO)C(O)C(O)C3O)CC2)C(O)C(O)C1O (centres undefined)	-5.49%
O=C(O)CCc1nc2ccccc2[nH]1	-3.47%
CC(=O)C1CCC2C1(C)CC=C1C23C=CC2(CC(O)CCC12C)C(C(=O)O)C3C(=O)O (centres undefined)	3.22%
O=C(O)CCc1nc(-c2ccccc2-n2cccc2)no1	5.65%
CC(C)c1ccc(C(C(=O)O)=C(O)C(=O)O)cc1	6.01%
